From ChEMBL document CHEMBL3433997, “St. Jude Leishmania screening dataset” (2016)

Target: Solute carrier family 2, facilitated glucose transporter member 1 (Homo sapiens) (UniProt P11166)
Assay: ST_JUDE_LEISH: Cytotoxicity at 2uM final concentration against transgenic Leishmania Mexicana promastigotes LmGLUT1 that are glucose transport deficient and complemented with the human glucose transporter GLUT1. Activity is measured by DNA content using SYBR green in vitro
Type: functional

Solute carrier family 2, facilitated glucose transporter member 1 (Homo sapiens), sequence (P11166 whole entry): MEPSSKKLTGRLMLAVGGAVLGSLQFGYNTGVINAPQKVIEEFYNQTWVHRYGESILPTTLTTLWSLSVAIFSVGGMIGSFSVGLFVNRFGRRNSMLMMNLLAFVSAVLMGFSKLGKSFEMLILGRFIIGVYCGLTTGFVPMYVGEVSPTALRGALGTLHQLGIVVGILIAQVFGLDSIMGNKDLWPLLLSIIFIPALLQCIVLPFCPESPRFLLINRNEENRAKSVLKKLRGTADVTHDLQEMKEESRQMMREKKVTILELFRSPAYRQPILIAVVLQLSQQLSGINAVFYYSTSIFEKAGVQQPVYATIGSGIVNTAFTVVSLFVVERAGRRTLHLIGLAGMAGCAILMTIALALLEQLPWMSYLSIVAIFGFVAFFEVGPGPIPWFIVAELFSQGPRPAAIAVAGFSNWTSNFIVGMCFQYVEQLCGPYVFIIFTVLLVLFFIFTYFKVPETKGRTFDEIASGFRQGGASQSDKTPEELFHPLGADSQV

Compound | inhibition [%]
CC(CO)(CO)NCc1cc2ccc3ccsc3c2c2ccccc12 | 77.1
COc1ccc2nc3cc(Cl)ccc3c(NCCCO)c2c1 | 0.97
Cc1cc(Cl)ccc1NC(=O)NCCCCCN1CCC(c2c[nH]c3ccccc23)CC1 | 11.4
N#Cc1ccc(Cn2ccc3c4c(N)nc(N)nc4ccc32)cc1 | 82.6
Nc1nc(N)c2c(Cl)c(N(Cc3ccccc3)Cc3ccccc3)ccc2n1 | 23.6
CCCNc1nc(NCc2c(C)cccc2C)nc(NC(C)(C)C)n1 | 6.93
OC1=C2C(=Nc3ccccc3SC2c2cccs2)c2ccccc21 (stereo not drawn) | 12.2
COc1cc(NC(=O)c2sc(-c3ccc(Cl)cc3)cc2NC(=O)CN2CC[C@@H](O)C2)ccc1OCCN1CCCC1 | 23.1
FC(F)(F)c1ccc2[nH]c(-c3cccc(-c4ccc(CNCCN5CCNCC5)cc4)c3)nc2c1 | 2.75
N[C@@H](Cc1cc(I)c(Oc2ccc(O)c(C(=O)O)c2)c(I)c1)C(=O)O | 3.18
O=C(COc1ccc(Cl)c(Cl)c1)NCCCCCN1CCCN(C(=O)Nc2cc(Cl)cc(Cl)c2)CC1 | 5.88
NC(=O)c1cccc(C(=O)Nc2cccc(-c3ccc(-c4nc5ccccc5[nH]4)s3)c2)c1 | 1.49
NCc1ccc(CNCc2ccc(-c3ccc(-c4nc5cc(C(F)(F)F)ccc5[nH]4)s3)cc2)cc1 | 0.59
Fc1c(CNCC2CCN(CC3CCCCC3)CC2)cccc1C(F)(F)F | 4.53
Oc1ccc(OCc2ccccn2)cc1 | 3.05
NC1=NC2(CCCCC2)N(Cc2ccc(Cl)c(Cl)c2)C(N)=N1 | -1.03
O=C(NCc1ccc(F)cc1)c1cc(Br)cc(N2CCN(c3ccncc3)CC2)c1 | 7.75
CCCN(CCC)C(=O)c1cc(-c2cccc(C)c2)nc2ccccc12 | 2.62
Cc1c(CCc2cccc(F)c2F)[nH]c2ccccc2c1=O | -0.2
CCOC(=O)N1CCN(CCCNc2c3ccccc3nc3ccccc23)CC1 | 6.23

Compound | inhibition [%]
COc1ccc2c(c1)Nc1ccc(Cl)cc1C2N (stereo not drawn) | 3.78
c1ccc(CN2CCN(CCCCNc3c4ccccc4nc4ccccc34)CC2)cc1 | 31.7
CC(=O)N1Cc2ccccc2C1=O | 2.88
O=C(Nc1ccc(OC2CCN(Cc3ccsc3)CC2)c(Cl)c1)c1ccc(F)cc1 | 4.89
C/C=C/COc1ccc2ccccc2c1CNCCCCCCCCNCc1c(OC/C=C/C)ccc2ccccc12 | 16.7
CCOC(=O)c1ccc(NC(=O)Nc2ccc(-c3cccc(-c4nc5cccc(C)c5[nH]4)c3)cc2)cc1 | -0.01
O=C(NCCCN1CCN(c2cccc(Cl)c2)CC1)c1ccc(-c2nc3cc(Cl)c(Cl)cc3[nH]2)cc1 | 11.3
COc1ccc(CNC2CCN(C)CC2)cc1-c1ccc(S(=O)(=O)NCc2ccccc2)c(F)c1 | -0.66
O=C(C=Cc1ccc(F)cc1)NC1CCC(CCN2CCc3ccc(-c4cnccn4)cc3CC2)CC1 (stereo not drawn) | 0.54
CN1CCC(N2CCN(Cc3ccc(-c4ccc(-c5nc6ccccc6[nH]5)s4)cc3)CC2)CC1 | 8.42
CNc1ccc(CNCc2ccc(-c3ccc(-c4nc5cc(F)ccc5[nH]4)cc3)cc2)cc1 | 3.2
Oc1ccccc1CN1CCCC(COC(c2ccc(F)cc2)c2ccc(F)cc2)C1 (stereo not drawn) | 3.68
Cc1[nH]c(C)c(-c2ccc(C#Cc3ccc(F)cc3F)cc2)c(=O)c1Br | -0.29
CCCc1cc2c3c(N)nc(N)nc3ccc2n1CC | 6.73
O=C(Nc1cccc(F)c1)N[C@H]1CCN(CCCCCNC(=O)C2CC2c2ccc(Cl)c(Cl)c2)C1 (stereo partly drawn) | 4.75
CCC1=C(CC2NCCc3cc(OC)c(OC)cc32)CC2c3cc(OC)c(OC)cc3CCN2C1 (stereo not drawn) | 87.8
CN1CCN(CCCN(Cc2ccc(-c3ccc(CNCc4ccc5c(c4)OCO5)cc3)cc2)C(=O)CCC2CCCC2)CC1 | 4.67
Cc1nc(N)nc(N)c1-c1ccc(Br)c([N+](=O)[O-])c1 | 1.12
COc1cc(Br)ccc1N1CCN(CCCCNC(=O)c2ccc(NC(=O)c3ccc(Cl)cc3)cc2)CC1 | 2.1

Target: Hexose transporter 1 (Plasmodium falciparum) (UniProt O97467)
Assay: ST_JUDE_LEISH: Cytotoxicity at 2uM final concentration against transgenic Leishmania Mexicana promastigotes LmPfHT that are glucose transport deficient and complemented with the Plasmodium falciparum hexose transporter. Activity is measured by DNA content using SYBR green in vitro
Type: functional

Compound | inhibition [%]
CC(CO)(CO)NCc1cc2ccc3ccsc3c2c2ccccc12 | 71.3
COc1ccc2nc3cc(Cl)ccc3c(NCCCO)c2c1 | 0.85
Cc1cc(Cl)ccc1NC(=O)NCCCCCN1CCC(c2c[nH]c3ccccc23)CC1 | 14.9
N#Cc1ccc(Cn2ccc3c4c(N)nc(N)nc4ccc32)cc1 | 84.2
Nc1nc(N)c2c(Cl)c(N(Cc3ccccc3)Cc3ccccc3)ccc2n1 | 23.5
CCCNc1nc(NCc2c(C)cccc2C)nc(NC(C)(C)C)n1 | 8.23
OC1=C2C(=Nc3ccccc3SC2c2cccs2)c2ccccc21 (stereo not drawn) | 10.8
COc1cc(NC(=O)c2sc(-c3ccc(Cl)cc3)cc2NC(=O)CN2CC[C@@H](O)C2)ccc1OCCN1CCCC1 | 15.1
FC(F)(F)c1ccc2[nH]c(-c3cccc(-c4ccc(CNCCN5CCNCC5)cc4)c3)nc2c1 | 2.47
N[C@@H](Cc1cc(I)c(Oc2ccc(O)c(C(=O)O)c2)c(I)c1)C(=O)O | 3.91
O=C(COc1ccc(Cl)c(Cl)c1)NCCCCCN1CCCN(C(=O)Nc2cc(Cl)cc(Cl)c2)CC1 | -0.58
NC(=O)c1cccc(C(=O)Nc2cccc(-c3ccc(-c4nc5ccccc5[nH]4)s3)c2)c1 | 1.48
NCc1ccc(CNCc2ccc(-c3ccc(-c4nc5cc(C(F)(F)F)ccc5[nH]4)s3)cc2)cc1 | 1.45
Fc1c(CNCC2CCN(CC3CCCCC3)CC2)cccc1C(F)(F)F | 3.93
Oc1ccc(OCc2ccccn2)cc1 | 6.09
NC1=NC2(CCCCC2)N(Cc2ccc(Cl)c(Cl)c2)C(N)=N1 | -0.28
O=C(NCc1ccc(F)cc1)c1cc(Br)cc(N2CCN(c3ccncc3)CC2)c1 | 6.55
CCCN(CCC)C(=O)c1cc(-c2cccc(C)c2)nc2ccccc12 | 0.69
Cc1c(CCc2cccc(F)c2F)[nH]c2ccccc2c1=O | 5.03
CCOC(=O)N1CCN(CCCNc2c3ccccc3nc3ccccc23)CC1 | 4.08

Compound | inhibition [%]
COc1ccc2c(c1)Nc1ccc(Cl)cc1C2N (stereo not drawn) | 1.62
c1ccc(CN2CCN(CCCCNc3c4ccccc4nc4ccccc34)CC2)cc1 | 37.9
CC(=O)N1Cc2ccccc2C1=O | 3.51
O=C(Nc1ccc(OC2CCN(Cc3ccsc3)CC2)c(Cl)c1)c1ccc(F)cc1 | 2.78
C/C=C/COc1ccc2ccccc2c1CNCCCCCCCCNCc1c(OC/C=C/C)ccc2ccccc12 | 7.28
CCOC(=O)c1ccc(NC(=O)Nc2ccc(-c3cccc(-c4nc5cccc(C)c5[nH]4)c3)cc2)cc1 | -0.4
O=C(NCCCN1CCN(c2cccc(Cl)c2)CC1)c1ccc(-c2nc3cc(Cl)c(Cl)cc3[nH]2)cc1 | 8.6
COc1ccc(CNC2CCN(C)CC2)cc1-c1ccc(S(=O)(=O)NCc2ccccc2)c(F)c1 | -0.53
O=C(C=Cc1ccc(F)cc1)NC1CCC(CCN2CCc3ccc(-c4cnccn4)cc3CC2)CC1 (stereo not drawn) | -0.24
CN1CCC(N2CCN(Cc3ccc(-c4ccc(-c5nc6ccccc6[nH]5)s4)cc3)CC2)CC1 | 8.75
CNc1ccc(CNCc2ccc(-c3ccc(-c4nc5cc(F)ccc5[nH]4)cc3)cc2)cc1 | -0.46
Oc1ccccc1CN1CCCC(COC(c2ccc(F)cc2)c2ccc(F)cc2)C1 (stereo not drawn) | 3.28
Cc1[nH]c(C)c(-c2ccc(C#Cc3ccc(F)cc3F)cc2)c(=O)c1Br | 1.21
CCCc1cc2c3c(N)nc(N)nc3ccc2n1CC | 8.39
O=C(Nc1cccc(F)c1)N[C@H]1CCN(CCCCCNC(=O)C2CC2c2ccc(Cl)c(Cl)c2)C1 (stereo partly drawn) | 3.61
CCC1=C(CC2NCCc3cc(OC)c(OC)cc32)CC2c3cc(OC)c(OC)cc3CCN2C1 (stereo not drawn) | 92.4
CN1CCN(CCCN(Cc2ccc(-c3ccc(CNCc4ccc5c(c4)OCO5)cc3)cc2)C(=O)CCC2CCCC2)CC1 | 7.78
Cc1nc(N)nc(N)c1-c1ccc(Br)c([N+](=O)[O-])c1 | 2.99
COc1cc(Br)ccc1N1CCN(CCCCNC(=O)c2ccc(NC(=O)c3ccc(Cl)cc3)cc2)CC1 | 2.33
